Measured values: PubChem BioAssay (EPA / NIEHS)
“And” between values parts separate entries of the source, which are not always exact repeats. Equal values may be shown once. Inconclusive results are not listed. A structure can be active in one record and inactive in another. The source made the active and inactive calls. The calls were made as follows, unless noted: active = hit-call score of the fitted dose curve at least 0.9, where 1 is the maximum; inactive = score below 0.9.

Columns and labels:
[1] = ATG_Hpa5_TRANS: Attagene TRANS-FACTORIAL HepG2 Assay for human GAL4-Hpa5 Hepatocyte Transcription Factor Basal Promoter (AID 2282975; active = hit-call score of the fitted dose curve at least 0.9, where 1 is the maximum;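 also: hits are increases in reporter mRNA over DMSO baseline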); settings: HepG2 Attagene GAL4-Hpa5 transcription reporter
Procedure, shortened: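 Basal-promoter GAL4 background control within the HepG2 trans-factorial panel of transiently transfected reporter units. Reporter mRNA is measured 24 h after dosing by RT-PCR and capillary electrophoresis, fitted for gain of signal versus DMSO.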

[2] = ATG_GAL4_TRANS: Attagene TRANS-FACTORIAL HepG2 Assay for GAL4 (Internal Marker) (AID 2282976; active = hit-call score of the fitted dose curve at least 0.9, where 1 is the maximum); settings: HepG2 Attagene TRANS GAL4 internal marker reporter
Procedure, shortened: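 First, HepG2 cells were transfected with reporter units under GAL4-UAS control. Next, they were treated with chemical for 24 h. Finally, RNA was reverse-transcribed, PCR-amplified, FAM-labelled and resolved by capillary electrophoresis, with induction scored against DMSO.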

[3] = biological target: Oxysterols receptor LXR-alpha (Homo sapiens) (UniProt Q13133); experiment: ATG_LXRa_TRANS: Attagene TRANS-FACTORIAL HepG2 Assay for human Liver X Receptor alpha (LXRa) (AID 2282980; active = hit-call score of the fitted dose curve at least 0.9, where 1 is the maximum); settings: HepG2 Attagene TRANS reporter, LXRa transactivation
Sequence of Oxysterols receptor LXR-alpha (Homo sapiens) (Q13133 whole entry, looked up, the tested form may be a part): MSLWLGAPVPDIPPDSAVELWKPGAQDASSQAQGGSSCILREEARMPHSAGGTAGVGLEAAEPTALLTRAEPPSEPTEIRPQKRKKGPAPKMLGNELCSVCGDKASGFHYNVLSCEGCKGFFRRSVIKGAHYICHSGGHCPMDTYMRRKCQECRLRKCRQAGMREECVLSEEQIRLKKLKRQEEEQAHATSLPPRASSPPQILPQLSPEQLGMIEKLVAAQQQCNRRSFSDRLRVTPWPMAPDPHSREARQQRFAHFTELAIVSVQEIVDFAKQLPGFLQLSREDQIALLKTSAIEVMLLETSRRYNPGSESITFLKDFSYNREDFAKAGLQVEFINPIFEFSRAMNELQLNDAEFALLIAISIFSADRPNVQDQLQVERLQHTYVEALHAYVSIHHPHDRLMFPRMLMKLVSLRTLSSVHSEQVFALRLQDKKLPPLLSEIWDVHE
Procedure, shortened: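 Transfect HepG2 with GAL4-UAS multiplex reporter constructs (TRANS format, chimeric receptor-GAL4); treat 24 h; extract RNA, reverse-transcribe, PCR-amplify, FAM-label, HpaI-digest; resolve fragments by capillary electrophoresis. Upward response vs DMSO.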

[4] = biological target: Hepatocyte nuclear factor 4-alpha (Homo sapiens) (UniProt P41235); experiment: ATG_HNF4a_TRANS: Attagene TRANS-FACTORIAL HepG2 Assay for human Hepatocyte Nuclear Factor 4 alpha (HNF4a) (AID 2282982; active = hit-call score of the fitted dose curve at least 0.9, where 1 is the maximum); settings: HepG2 HNF4a transactivation reporter, mRNA readout
Sequence of Hepatocyte nuclear factor 4-alpha (Homo sapiens) (P41235 whole entry, looked up, the tested form may be a part): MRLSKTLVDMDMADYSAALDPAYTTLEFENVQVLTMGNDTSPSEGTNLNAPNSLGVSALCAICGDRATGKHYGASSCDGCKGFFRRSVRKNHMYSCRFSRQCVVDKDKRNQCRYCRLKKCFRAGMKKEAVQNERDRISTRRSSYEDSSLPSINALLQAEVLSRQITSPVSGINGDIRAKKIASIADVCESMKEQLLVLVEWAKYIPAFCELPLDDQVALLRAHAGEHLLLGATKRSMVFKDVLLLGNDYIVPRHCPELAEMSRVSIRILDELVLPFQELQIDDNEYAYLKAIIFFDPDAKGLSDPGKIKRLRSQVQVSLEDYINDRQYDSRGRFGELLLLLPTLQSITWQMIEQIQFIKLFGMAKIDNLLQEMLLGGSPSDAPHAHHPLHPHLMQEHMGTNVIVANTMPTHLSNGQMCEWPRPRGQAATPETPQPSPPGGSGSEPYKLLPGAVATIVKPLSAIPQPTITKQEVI
Procedure, shortened: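 HepG2 cells transiently transfected with multiplexed GAL4-UAS reporter units responsive to chimeric NR-GAL4 proteins; compound exposure 24 h. Reporter mRNA quantified by RT-PCR, 6-FAM labelling, HpaI digestion and capillary electrophoresis; gain of signal versus DMSO baseline.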

[5] = ATG_M_06_TRANS: Attagene TRANS-FACTORIAL HepG2 Assay for M06 Transcription Factor (Internal Marker) (AID 2282983; active = hit-call score of the fitted dose curve at least 0.9, where 1 is the maximum;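 also: reporter transcript level by RT-PCR then capillary electrophoresis fluorescence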); settings: HepG2 Attagene TRANS M06 internal marker reporter
Procedure, shortened: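 Transfect HepG2 with MRTUs → dose compounds 24 h → isolate RNA, oligo(dT) RT → PCR with reporter primers → 6-FAM primer extension → HpaI digest → CE fragment analysis. Positive direction vs DMSO.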

[6] = biological target: Transcriptional activator Myb (Homo sapiens) (UniProt P10242); experiment: ATG_Myb_CIS: Attagene CIS-FACTORIAL HepG2 Assay for human Myeloblastosis (Myb) Proto-Oncogene Transcription Factor (AID 2282986); settings: HepG2 Attagene CIS-FACTORIAL Myb reporter transcription; actives raise or lower the signal
Sequence of Transcriptional activator Myb (Homo sapiens) (P10242 whole entry, looked up): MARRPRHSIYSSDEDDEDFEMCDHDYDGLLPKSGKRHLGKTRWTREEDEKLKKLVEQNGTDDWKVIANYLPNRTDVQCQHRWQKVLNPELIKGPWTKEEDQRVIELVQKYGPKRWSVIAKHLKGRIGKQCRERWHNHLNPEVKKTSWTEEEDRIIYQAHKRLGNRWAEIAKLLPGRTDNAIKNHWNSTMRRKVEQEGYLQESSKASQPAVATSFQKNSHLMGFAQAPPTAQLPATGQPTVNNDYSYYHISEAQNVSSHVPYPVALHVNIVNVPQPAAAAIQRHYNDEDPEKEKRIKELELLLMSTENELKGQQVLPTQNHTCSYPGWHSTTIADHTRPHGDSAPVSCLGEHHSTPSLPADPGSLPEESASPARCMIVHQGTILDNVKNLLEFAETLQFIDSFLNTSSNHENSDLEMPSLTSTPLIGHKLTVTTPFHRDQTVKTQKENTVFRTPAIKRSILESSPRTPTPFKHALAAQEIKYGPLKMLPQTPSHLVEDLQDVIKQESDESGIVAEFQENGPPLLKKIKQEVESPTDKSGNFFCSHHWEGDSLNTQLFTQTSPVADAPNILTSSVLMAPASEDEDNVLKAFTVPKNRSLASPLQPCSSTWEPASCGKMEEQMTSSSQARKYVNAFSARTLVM
Procedure, shortened: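 Multiplexed cis-reporter system in HepG2: transient transfection, 24 h treatment, mRNA readout by RT-PCR and capillary electrophoresis. Both increases and decreases are scored versus DMSO negative control.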

[7] = biological target: Nuclear respiratory factor 1 (Homo sapiens) (UniProt Q16656); experiment: ATG_NRF1_CIS: Attagene CIS-FACTORIAL HepG2 Assay for human Nuclear Respiratory Factor 1 (NRF1) Orphan Gene (AID 2282987); settings: HepG2 NRF1 cis-element reporter, Attagene multiplex; actives raise or lower the signal
Sequence of Nuclear respiratory factor 1 (Homo sapiens) (Q16656 whole entry, looked up): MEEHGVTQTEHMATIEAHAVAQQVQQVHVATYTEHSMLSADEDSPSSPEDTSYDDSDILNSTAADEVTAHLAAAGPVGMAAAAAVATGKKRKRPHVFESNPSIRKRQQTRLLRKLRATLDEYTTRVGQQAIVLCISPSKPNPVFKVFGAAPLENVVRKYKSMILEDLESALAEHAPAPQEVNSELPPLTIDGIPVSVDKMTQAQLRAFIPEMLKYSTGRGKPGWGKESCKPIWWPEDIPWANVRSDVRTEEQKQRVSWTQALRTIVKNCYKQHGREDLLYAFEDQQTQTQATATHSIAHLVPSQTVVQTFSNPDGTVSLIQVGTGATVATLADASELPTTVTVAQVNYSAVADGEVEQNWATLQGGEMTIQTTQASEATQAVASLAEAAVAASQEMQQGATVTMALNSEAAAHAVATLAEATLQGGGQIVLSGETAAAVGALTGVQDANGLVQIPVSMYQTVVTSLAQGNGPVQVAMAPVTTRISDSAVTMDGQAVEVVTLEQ
Procedure, shortened: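 Endogenous factor activity was captured via cis-element-driven reporter transcripts in HepG2 cells. Following 24 h chemical treatment, transcripts were quantified by RT-PCR and capillary electrophoresis.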

[8] = ATG_NFI_CIS: Attagene CIS-FACTORIAL HepG2 Assay for human Nuclear Factor I (NFI) (AID 2282989); settings: HepG2 cis-regulatory reporter, NFI response element transcription; actives raise or lower the signal
Procedure, shortened: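 After transient transfection of HepG2 with cis-promoter reporter constructs and 24 h dosing, RNA is reverse-transcribed, amplified, 6-FAM end-labelled and HpaI-digested before capillary analysis. Bidirectional curve fitting against DMSO.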

[9] = biological target: Myc proto-oncogene protein (Homo sapiens) (UniProt P01106); experiment: ATG_Myc_CIS: Attagene CIS-FACTORIAL HepG2 Assay for human Myelocytomatosis (Myc) Proto-Oncogene Transcription Factor (AID 2282990); settings: HepG2, Attagene cis-reporter transcription factor activity; actives raise or lower the signal
Sequence of Myc proto-oncogene protein (Homo sapiens) (P01106 whole entry, looked up): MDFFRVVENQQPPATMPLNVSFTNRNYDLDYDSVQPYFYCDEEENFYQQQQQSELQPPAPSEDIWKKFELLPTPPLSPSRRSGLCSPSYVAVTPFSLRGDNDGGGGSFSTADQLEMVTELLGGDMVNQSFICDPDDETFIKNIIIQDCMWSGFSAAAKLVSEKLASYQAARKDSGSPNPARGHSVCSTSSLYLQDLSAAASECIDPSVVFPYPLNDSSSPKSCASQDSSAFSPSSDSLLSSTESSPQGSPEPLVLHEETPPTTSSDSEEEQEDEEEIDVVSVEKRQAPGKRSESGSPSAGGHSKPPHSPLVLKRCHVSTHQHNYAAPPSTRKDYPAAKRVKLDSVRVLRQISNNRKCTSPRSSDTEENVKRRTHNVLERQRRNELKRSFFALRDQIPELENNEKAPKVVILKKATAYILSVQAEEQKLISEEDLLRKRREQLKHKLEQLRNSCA
Procedure, shortened: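 DMSO-normalised, bidirectionally fitted reporter mRNA signal. HepG2 cells transfected with cis reporter constructs, treated 24 h; transcripts detected by RT-PCR, 6-FAM primer extension and CE.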

[10] = ATG_NRF2_ARE_CIS: Attagene CIS-FACTORIAL HepG2 Assay for human Nuclear Factor Erythroid 2 Related Factor 2 (NFR2) response to Antioxidant Response Elements (ARE) (AID 2282992); settings: HepG2 Attagene ARE/NRF2 reporter, transcription factor activity; actives raise or lower the signal
Procedure, shortened: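 Cis-factorial assay: transfected HepG2 reporter library, 24 h dosing, mRNA readout via RT-PCR/CE; DMSO-referenced bidirectional analysis.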

[11] = ATG_Oct_MLP_CIS: Attagene CIS-FACTORIAL HepG2 Assay for human Octamer-Binding Transcription Factor (Oct) (AID 2282993); settings: HepG2 Attagene cis-factorial Oct reporter, mRNA; actives raise or lower the signal
Procedure, shortened: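 Cells of the HepG2 line express promoter-controlled reporter sequences whose mRNA levels, after 24 h treatment, are measured by RT-PCR and capillary electrophoresis. Increases and decreases are scored relative to DMSO.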

[12] = biological target: Cellular tumor antigen p53 (Homo sapiens) (UniProt P04637); experiment: ATG_p53_CIS: Attagene CIS-FACTORIAL HepG2 Assay for human p53 Transcription Factor (AID 2282994); settings: HepG2 p53 cis-element reporter, Attagene mRNA; actives raise or lower the signal
Sequence of Cellular tumor antigen p53 (Homo sapiens) (P04637 whole entry, looked up): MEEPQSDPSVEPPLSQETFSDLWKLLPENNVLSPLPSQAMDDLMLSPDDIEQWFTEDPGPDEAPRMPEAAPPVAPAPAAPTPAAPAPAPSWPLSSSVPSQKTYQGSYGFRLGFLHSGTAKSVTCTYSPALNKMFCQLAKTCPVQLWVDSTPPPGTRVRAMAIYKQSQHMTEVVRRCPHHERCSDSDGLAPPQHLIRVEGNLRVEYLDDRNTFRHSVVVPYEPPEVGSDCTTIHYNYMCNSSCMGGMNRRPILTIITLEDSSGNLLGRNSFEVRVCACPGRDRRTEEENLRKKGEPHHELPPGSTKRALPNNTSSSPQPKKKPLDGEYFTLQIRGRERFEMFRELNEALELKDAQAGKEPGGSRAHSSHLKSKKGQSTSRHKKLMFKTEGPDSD
Procedure, shortened: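 Using HepG2 hepatoma cells carrying cis-acting multiplexed reporters, mRNA induction is detected after a 24 h exposure. Gain- and loss-of-signal responses are fitted relative to DMSO-treated cells.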

[13] = BSK_3C_TissueFactor: BioMAP Diversity Plus: 3C Assay for Tissue Factor Biomarker Activity (AID 2282997); settings: BioMAP 3C HUVEC, tissue factor biomarker readout; actives raise or lower the signal
Procedure, shortened: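 ELISA read-out of Tissue Factor levels on human umbilical vein endothelium collected 24 h after chemical dosing. Gain or loss of signal was fitted relative to DMSO.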

[14] = BSK_3C_uPAR: BioMAP Diversity Plus: 3C Assay for Urokinase-type plasminogen activator receptor (uPAR) Biomarker Activity (AID 2282998); settings: BioMAP 3C HUVEC, uPAR biomarker ELISA; actives raise or lower the signal
Procedure, shortened: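 Endothelial primary cells of human umbilical vein origin received test chemical; 24 h later uPAR was assayed by ELISA. Fitting was bidirectional, DMSO as negative control.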

[15] = biological target: Glucocorticoid receptor (Homo sapiens) (UniProt P04150); experiment: ATG_GR_TRANS: Attagene TRANS-FACTORIAL HepG2 Assay for human Glucocorticoid Receptor (GR) (AID 2282978; active = hit-call score of the fitted dose curve at least 0.9, where 1 is the maximum;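 also: activators score as hits since higher reporter transcript over DMSO is fitted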); settings: HepG2 Attagene TRANS GR reporter, mRNA transcription
Procedure, shortened: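 HepG2 transient transfection, multiple reporter units, GAL4-UAS under NR-GAL4 chimera control. 24 h treatment. Reporter mRNA by RT-PCR/CE fluorescence, DMSO as negative control.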

[16] = ATG_NF_kB_CIS: Attagene CIS-FACTORIAL HepG2 Assay for human Nuclear Factor Kappa B (NF-kB) (AID 2282991); settings: HepG2 Attagene cis-factorial NF-kB reporter mRNA; actives raise or lower the signal
Procedure, shortened: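 After 24 h compound incubation, transfected HepG2 cells yield total RNA; reporter cDNA is PCR-amplified, end-labelled with 6-FAM, HpaI-digested and analysed on a genetic analyser. Endogenous factor activity, DMSO-referenced bidirectional fit.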

[17] = biological target: Estrogen-related receptor gamma (Homo sapiens) (UniProt P62508); experiment: ATG_ERRg_TRANS: Attagene TRANS-FACTORIAL HepG2 Assay for human Estrogen-Related Receptor gamma (ERRg) (AID 2282977; active = hit-call score of the fitted dose curve at least 0.9, where 1 is the maximum;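 also: hits increase reporter signal over DMSO so potencies reflect activators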); settings: HepG2 Attagene TRANS reporter, ERRg transactivation
Sequence of Estrogen-related receptor gamma (Homo sapiens) (P62508 whole entry, looked up, the tested form may be a part): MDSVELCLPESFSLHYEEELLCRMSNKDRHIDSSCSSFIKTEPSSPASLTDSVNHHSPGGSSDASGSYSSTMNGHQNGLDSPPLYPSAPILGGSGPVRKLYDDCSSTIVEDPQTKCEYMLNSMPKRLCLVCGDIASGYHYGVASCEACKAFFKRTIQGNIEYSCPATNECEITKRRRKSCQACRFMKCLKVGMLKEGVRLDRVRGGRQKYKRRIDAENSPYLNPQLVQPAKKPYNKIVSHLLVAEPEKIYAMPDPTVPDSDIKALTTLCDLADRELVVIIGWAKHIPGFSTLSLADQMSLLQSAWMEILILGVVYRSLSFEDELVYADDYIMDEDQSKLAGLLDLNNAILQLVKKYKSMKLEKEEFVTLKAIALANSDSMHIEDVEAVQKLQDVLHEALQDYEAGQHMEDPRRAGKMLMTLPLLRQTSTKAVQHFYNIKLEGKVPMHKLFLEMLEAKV
Procedure, shortened: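 Transient HepG2 transfectants, 24 h compound exposure, GAL4-UAS reporter mRNA by RT-PCR/6-FAM labelling/capillary electrophoresis; positive direction vs DMSO.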

[18] = biological target: Bile acid receptor (Homo sapiens) (UniProt Q96RI1); experiment: ATG_FXR_TRANS: Attagene TRANS-FACTORIAL HepG2 Assay for Farnesoid X Receptor (FXR) (AID 2282979; active = hit-call score of the fitted dose curve at least 0.9, where 1 is the maximum;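 also: hits raise reporter mRNA above DMSO so AC50 marks FXR activation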); settings: HepG2 Attagene TRANS FXR-GAL4 reporter transcription
Sequence of Bile acid receptor (Homo sapiens) (Q96RI1 whole entry, looked up, the tested form may be a part): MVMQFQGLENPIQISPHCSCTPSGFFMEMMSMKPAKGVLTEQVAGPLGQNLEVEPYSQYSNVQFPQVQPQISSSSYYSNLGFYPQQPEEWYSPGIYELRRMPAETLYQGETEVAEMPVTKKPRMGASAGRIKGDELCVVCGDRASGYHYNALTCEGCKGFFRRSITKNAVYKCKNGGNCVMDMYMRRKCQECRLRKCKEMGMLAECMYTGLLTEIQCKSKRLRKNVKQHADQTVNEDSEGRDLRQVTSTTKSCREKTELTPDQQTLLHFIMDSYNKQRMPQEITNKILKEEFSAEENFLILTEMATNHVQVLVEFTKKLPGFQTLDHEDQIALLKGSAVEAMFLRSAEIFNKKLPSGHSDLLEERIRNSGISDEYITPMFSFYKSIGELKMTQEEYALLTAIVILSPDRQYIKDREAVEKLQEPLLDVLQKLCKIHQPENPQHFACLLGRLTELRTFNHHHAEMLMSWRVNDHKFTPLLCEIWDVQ
Procedure, shortened: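 Transient transfection of HepG2 with multiplexed GAL4-UAS reporter units; exogenous FXR-GAL4 chimera. Dose 24 h → TriZol RNA → oligo(dT) RT → PCR, 6-FAM primer extension, HpaI cut → CE. Gain vs DMSO.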

[19] = biological target: Nuclear receptor subfamily 4 group A member 2 (Homo sapiens) (UniProt P43354); experiment: ATG_NURR1_TRANS: Attagene TRANS-FACTORIAL HepG2 Assay for human Nuclear Receptor Related Protein 1 (NURR1) (AID 2282985; active = hit-call score of the fitted dose curve at least 0.9, where 1 is the maximum); settings: HepG2 Attagene TRANS reporter, mRNA readout
Sequence of Nuclear receptor subfamily 4 group A member 2 (Homo sapiens) (P43354 whole entry, looked up, the tested form may be a part): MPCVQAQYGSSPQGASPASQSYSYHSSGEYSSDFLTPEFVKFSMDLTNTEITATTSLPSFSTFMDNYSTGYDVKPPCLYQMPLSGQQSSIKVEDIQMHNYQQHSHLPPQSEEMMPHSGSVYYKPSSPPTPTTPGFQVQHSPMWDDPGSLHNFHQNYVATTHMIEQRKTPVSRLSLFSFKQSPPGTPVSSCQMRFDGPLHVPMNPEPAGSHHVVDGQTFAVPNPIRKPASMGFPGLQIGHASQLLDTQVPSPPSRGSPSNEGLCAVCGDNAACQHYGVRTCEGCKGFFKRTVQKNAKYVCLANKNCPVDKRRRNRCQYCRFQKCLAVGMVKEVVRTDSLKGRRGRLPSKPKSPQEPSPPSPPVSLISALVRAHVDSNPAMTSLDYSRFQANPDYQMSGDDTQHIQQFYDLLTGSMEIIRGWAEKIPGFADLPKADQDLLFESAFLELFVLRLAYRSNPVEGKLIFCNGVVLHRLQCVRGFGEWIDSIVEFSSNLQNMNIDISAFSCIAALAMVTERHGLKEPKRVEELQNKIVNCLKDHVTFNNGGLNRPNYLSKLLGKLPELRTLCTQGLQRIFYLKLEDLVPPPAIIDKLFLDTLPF
Procedure, shortened: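 HepG2 cells transiently transfected with GAL4-UAS reporter units and chimeric NR-Gal4 constructs; chemical exposure 24 h. Reporter mRNA quantified by RT-PCR, fluorescent labelling and capillary electrophoresis; gain of signal fitted relative to DMSO baseline.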

Measured: AC50

O=C(O)CCCOc1ccc(Cl)cc1Cl
inactive: [1] | [2] | [3] | [4] | [5] | [6] | [7] | [8] | [9] | [10] | [11] | [12] | [13] | [14]
active: [10] 63.9 µM

CC[C@H](C)[C@H]1O[C@]2(C=C[C@@H]1C)C[C@@H]1C[C@@H](C/C=C(\C)[C@@H](O[C@H]3C[C@H](OC)[C@@H](O[C@H]4C[C@H](OC)[C@@H](O)[C@H](C)O4)[C@H](C)O3)[C@@H](C)/C=C/C=C3\CO[C@@H]4[C@H](O)C(C)=C[C@@H](C(=O)O1)[C@]34O)O2 (tested in a mixture with another compound)
active: [13] 12 µM | [14] 5.44 µM
not listed: [2] | [3] | [5] | [17] | [18] | [19]
inactive: all other assays above

ClC1C(Cl)C(Cl)C(Cl)C(Cl)C1Cl (stereo not given)
active: [18] 139 µM | [10] 33.2 µM and 26.2 µM | [11] 10.1 µM and 100 µM | [12] 150 µM and 77.6 µM | [14] 28.4 µM
inactive: [1] | [2] | [17] | [18] | [3] | [4] | [5] | [19] | [6] | [8] | [9] | [16] | [10] | [11] | [12] | [13] | [14]
